Screens as filed in PubChem BioAssay.
Granule exo inh = blocks lytic granule exocytosis. TALL-104 LAMP-1 surface exposure, flow cytometry; cells stimulated with thapsigargin and PMA. AID 651702. inhibition, % at 10 µM. actives 0.66% (n = 360,000);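 active = inhibition above about 55%, limit read from the data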
PG9 Ab binder = binds the HIV-1 gp120 antibody PG9; inhibition, % at 6.7 µM; TR-FRET gp120-PG9 antibody binding; actives 0.43% (n = 360,000); in the data active = inhibition above about 8.5%
rCAG binder = molecules binding r(CAG) RNA repeats; r(CAG) RNA repeat, TO-PRO-1 dye displacement fluorescence; inhibition, % at 3 µM; actives 1.3% (n = 370,000);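 active = inhibition above the plate cutoff, the mean of all test compounds on that plate plus 3 SD, cut at about 35% in these data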;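 note: higher means more dye released from RNA so lower well fluorescence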
ABCB6 inh 2 = blocks the human ABCB6 transporter | fluorescence ratio to DMSO, % at 10 µM | K562-ABCB6 porphyrin accumulation, flow cytometry, 1 h; hits give low values | actives 0.19% (n = 360,000) | Q9NP58 | AID 602162;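 active = fluorescence ratio to DMSO below 75%, the collection mean minus 3 SD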;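 note: signal is porphyrin accumulated inside mitochondria; lower ratio means ABCB6 inhibition with less porphyrin fluorescence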
Target sequence (Q9NP58 whole entry, looked up): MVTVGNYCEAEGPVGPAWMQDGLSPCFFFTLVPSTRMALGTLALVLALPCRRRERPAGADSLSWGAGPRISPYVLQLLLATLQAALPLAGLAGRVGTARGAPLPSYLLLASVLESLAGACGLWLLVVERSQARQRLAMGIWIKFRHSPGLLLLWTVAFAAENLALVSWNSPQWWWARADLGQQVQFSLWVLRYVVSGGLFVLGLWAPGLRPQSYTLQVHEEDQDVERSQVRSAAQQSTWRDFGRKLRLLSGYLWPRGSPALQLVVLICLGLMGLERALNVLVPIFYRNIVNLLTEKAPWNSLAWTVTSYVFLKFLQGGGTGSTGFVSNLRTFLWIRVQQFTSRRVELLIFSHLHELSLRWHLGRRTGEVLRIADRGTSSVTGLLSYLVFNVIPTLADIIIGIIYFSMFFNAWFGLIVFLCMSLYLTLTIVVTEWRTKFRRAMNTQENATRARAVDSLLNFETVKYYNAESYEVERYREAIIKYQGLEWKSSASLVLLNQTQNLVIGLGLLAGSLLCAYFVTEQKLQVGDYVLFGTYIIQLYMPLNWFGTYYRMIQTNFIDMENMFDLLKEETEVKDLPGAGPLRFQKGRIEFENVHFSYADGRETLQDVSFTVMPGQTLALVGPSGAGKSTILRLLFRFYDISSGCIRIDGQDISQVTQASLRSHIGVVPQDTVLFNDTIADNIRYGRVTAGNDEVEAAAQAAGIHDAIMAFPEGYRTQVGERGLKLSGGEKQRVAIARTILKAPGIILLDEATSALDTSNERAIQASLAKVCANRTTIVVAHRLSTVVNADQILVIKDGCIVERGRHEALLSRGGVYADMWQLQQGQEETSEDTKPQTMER
rCAG binder conf = r(CAG) RNA repeat binding, confirmation | actives 70% (n = 4,300) | AID 652065 | TO-PRO-1 dye displacement fluorescence | shares compounds with rCAG binder | inhibition, % at 3 µM;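 active = inhibition above a per-plate cutoff, the mean inhibition of sample wells plus 3 SD, cut at about 35% in these data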;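 note: loss of TO-PRO-1 fluorescence as compound displaces dye from 1x1 AA loop RNA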
dCAG dye counter = disrupts DNA CAG TO-PRO-1 complex, flagging rCAG hits; actives 94% (n = 4,300); d(CAG) DNA oligo TO-PRO-1 dye displacement, fluorescence; AID 652068; shares compounds with rCAG binder; inhibition, % at 3 µM;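 active = inhibition above its plate's cutoff, the mean test-well inhibition plus 3 SD, cut at about 4.8% in these data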;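 note: hits displace the dye from DNA and so lower well fluorescence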
A number is an active result; – = inactive; · = not tested or not shown. Compounds with a hit are over-represented: about 2.5% of the library has one in this group of screens.

SMILES	Granule exo inh	PG9 Ab binder	rCAG binder	ABCB6 inh 2	rCAG binder conf	dCAG dye counter
CSc1nsc2nc(=O)c(/C=C3\C(C)=Nc4ccc(C)cc43)c(N)n12	78	–	66	–	46	12
CCc1nnc(NS(=O)(=O)c2ccc(NC(=O)c3ccco3)cc2)s1	–	–	–	–	·	·
C=CCN(Cc1ccc(OC)c(OC)c1)C(=O)c1cc2cc(F)ccc2[nH]1	–	–	–	–	·	·
CCOc1ccc(C2C(C(=O)Nc3ccccc3)=C(C)N=c3s/c(=C/c4cccc(OCC(=O)O)c4)c(=O)n32)cc1 (stereo unspecified)	–	–	67.2	–	82.5	53.8
CCc1nc(SCC(=O)NCCc2ccccc2)c2oc3ccccc3c2n1	–	–	–	–	·	·
COc1ccc(NS(=O)(=O)c2ccc(NC(=S)NC(=O)/C=C/c3ccccc3)cc2)nn1	–	–	40.5	–	50.5	16.6
CCCCN1C(=O)CCC(C(=O)O)C1c1ccc([N+](=O)[O-])cc1 (stereo unspecified)	–	–	–	–	·	·
O=C(O)c1ccccc1Nc1ccc([N+](=O)[O-])c2nonc12	–	·	·	–	·	·
COc1cc(CN2CCC(n3nccc3NC(=O)C3CC3)CC2)cc(OC)c1	–	–	–	–	·	·
O=C(Nc1ccccc1C(=O)Nc1ccccc1C(=O)O)c1ccccc1	–	–	72.8	–	66.5	25.9
COc1ccc2c(c1)C(=O)N(CCc1ccc(S(=O)(=O)NC(=O)NC3CCCCC3)cc1)C(=O)C2(C)C	–	–	38.1	–	52.8	14.8
O=C(c1ccc(-c2cccc(Cl)c2)o1)N1CCN(c2ccc([N+](=O)[O-])cc2)CC1	–	–	–	–	·	·
COC(=O)[C@H](CC(C)C)NC(=O)NCCC1=CCCCC1	–	–	–	–	·	·
O=C(CN1C(=O)/C(=C2/SC(=S)N(CCS(=O)(=O)O)C2=O)c2ccccc21)Nc1cccc(Br)c1	–	–	73	–	80	49
Oc1c(CN2CCOCC2)cc(-c2ccccc2)cc1CN1CCOCC1	–	–	–	–	·	·
COc1ccc2nccc(/C=C/c3ccnc4ccc(OC)cc34)c2c1	–	–	–	–	·	·
CC1=Nc2ccccc2/C1=C/c1c(N)n2c(S(=O)(=O)C(C)C)nsc2nc1=O	–	–	73	–	59	21
CCN(CC)C(=O)CC[C@H]1CC[C@]2(CCCN(C(=O)c3cccnc3)C2)O1	·	·	–	·	·	·
Cc1cccc(-n2c(O)c(C=Nc3ccccc3O)c3ccccc3c2=O)n1	–	–	–	–	·	·
O=C1/C(=C/c2ccccn2)SC(=S)N1c1ccc(O)cc1	–	–	–	–	·	·
CC(C)(C)n1nnnc1C(c1cccs1)N(Cc1cccnc1)Cc1ccco1 (stereo unspecified)	–	–	–	–	·	·
Cn1ncc2c(Nc3ccc(Br)cc3)nc(Nc3ccc(Br)cc3)nc21	–	–	49.4	–	–	13.5
O=C(NCCCN1CCOCC1)C1Nc2ccc(OC(F)(F)F)cc2C2C=CCC12 (stereo unspecified)	–	–	–	–	·	·
O=C1CCCC2=C1C(c1cn(-c3ccccc3)nc1-c1cccs1)c1c([nH]c(=O)[nH]c1=O)N2 (stereo unspecified)	–	–	39.1	–	–	15.3
CC1=C(C(=O)OCc2ccccc2)C(c2ccccc2Cl)NC(=O)N1CCCC(=O)O (stereo unspecified)	–	–	–	–	·	·
SMILES	Granule exo inh	PG9 Ab binder	rCAG binder	ABCB6 inh 2	rCAG binder conf	dCAG dye counter
Cc1cc(NC2C3CC4CC(C3)CC2C4)n2ncnc2n1 (stereo unspecified)	–	–	–	–	·	·
O=C1C(Cl)=C(Nc2ccccc2)C(=O)c2ccccc21	–	–	–	–	·	·
C=Cc1ccc(CN2CCCN(Cc3ccc(F)cc3)S2(=O)=O)cc1	–	–	–	–	·	·
CCN1C(=O)S/C(=C/c2c(OCc3ccc(C(=O)O)cc3)ccc3ccccc23)C1=O	–	–	49.8	–	67.1	26.6
CCNC(=O)N(C)[C@H]1C[C@@H](c2ccccc2)N(C(C)=O)C[C@H]1CO	·	–	–	·	·	·
Cc1sc(-n2c(C)cc(/C=C3\SC(=S)NC3=O)c2C)c(C#N)c1C	–	–	69	–	76	35
Cc1cn2c(N)c(/C=C3\C=Nc4ccccc43)c(=O)nc2s1	–	–	–	–	·	·
COc1ccc(S(=O)(=O)N(C(=O)C(C)C)c2ccc3oc(=O)sc3c2)cc1	–	–	–	–	·	·
COC(=O)c1ccc(CSc2ncnc3ccccc23)o1	–	–	–	–	·	·
Cc1c(Cc2ccccc2)c(=O)oc2cc(OCC(=O)NC(Cc3ccc(Cl)cc3)C(=O)O)ccc12 (stereo unspecified)	–	–	52	–	66	25
Cc1cccc2c(N=O)c(O)n(CCc3ccccc3)c12	–	–	–	–	·	·
Cn1ncc2c(Nc3cccc(Cl)c3)nc(Nc3cccc(Cl)c3)nc21	–	–	36.0	–	–	7.5
Cc1ccccc1CN1CCN(C(=O)CC(C)C)CC1	–	–	–	–	·	·
COc1cc(/C=C(\C#N)C(=O)NC(C)C)ccc1OCc1ccc(C(=O)O)cc1	–	–	–	–	·	·
COCc1[nH]nc2c1C(c1ccccc1)NC2=O (stereo unspecified)	·	–	–	·	·	·
COc1ccc(OC)c(S(=O)(=O)Nc2cccc3ccccc23)c1	–	–	–	–	·	·
Cc1ccc(S(=O)(=O)/N=C2/NC(=O)/C(=C/c3ccccn3)S2)cc1	–	–	44.6	–	37.3	10.2
CCSc1nsc(NC(=O)Nc2cccc(F)c2)n1	–	–	63	–	–	17
CC(NCCC(Cc1ccccc1)c1ccco1)c1ccccc1 (stereo unspecified)	–	–	–	–	·	·
Cc1ccc(S(=O)(=O)N2[C@@H](c3ccc(C(C)(C)C)cc3)C(C(=O)O)=CC[C@H]2c2ccc(Cl)c(Cl)c2)cc1	–	–	68	–	49	24
O=C(O)c1ccc(N/N=C/c2ccc(-c3ccccc3Cl)o2)cc1	–	–	65	–	41	11
Cc1ccc(-c2csc(NC(=O)CSc3nnc4c(n3)[nH]c3ccccc34)n2)cc1	–	–	35.1	–	–	18.0
Cc1ccc(-c2csc(NC(=O)CSc3nc(C)cc(=O)[nH]3)n2)cc1	·	–	55.7	·	54.5	19.3
CCc1nnc(NS(=O)(=O)c2ccc(N/C=C\C(=O)c3ccc4ccccc4c3)cc2)s1	–	–	71	–	86	61
O=C(NC1CC1)C1Nc2ccc(OC(F)(F)F)cc2C2C=CCC12 (stereo unspecified)	–	–	43	–	–	–
CCn1c(COc2cccc(C)c2)nnc1SCC(=O)CC(=O)Nc1ccccc1OC	–	–	36.9	–	–	4.6
O=C(CSc1nnc(-c2n[nH]c3ccccc23)n1-c1ccccc1)Nc1cccc(Cl)c1	–	–	–	–	·	·
COc1ccc(Cl)cc1NC(=O)[C@@]1(CC(=O)O)CC(/C=C/c2ccccc2)=NO1	–	–	38.1	–	35.8	8.2
CC(C)NC(=O)CC(c1ccccc1)c1cc(Br)ccc1O (stereo unspecified)	–	·	·	–	·	·
C=CCc1cc(/C=C2/NC(=O)N(CC)C2=O)cc(OCC)c1OCc1ccc(C(=O)O)cc1	–	–	43	–	41	10
